According to the supplement of paper PMC3334620:
In all, about 33,000 sequences were measured (“E-score (-0.5 to 0.5)”: median about -0.013, highest 2% from about 0.3 on). The sample as a whole holds a higher share of the highest values than the screen did.

The sequences below were run against T1, Msn1 (UniProt P22148) (assay: PBM E-score (8-mer binding enrichment) (E-score (-0.5 to 0.5)); higher = stronger / more preferred TF binding). Conditions: protein concentration: 200 nM; construct: GST-full length.
T1 sequence: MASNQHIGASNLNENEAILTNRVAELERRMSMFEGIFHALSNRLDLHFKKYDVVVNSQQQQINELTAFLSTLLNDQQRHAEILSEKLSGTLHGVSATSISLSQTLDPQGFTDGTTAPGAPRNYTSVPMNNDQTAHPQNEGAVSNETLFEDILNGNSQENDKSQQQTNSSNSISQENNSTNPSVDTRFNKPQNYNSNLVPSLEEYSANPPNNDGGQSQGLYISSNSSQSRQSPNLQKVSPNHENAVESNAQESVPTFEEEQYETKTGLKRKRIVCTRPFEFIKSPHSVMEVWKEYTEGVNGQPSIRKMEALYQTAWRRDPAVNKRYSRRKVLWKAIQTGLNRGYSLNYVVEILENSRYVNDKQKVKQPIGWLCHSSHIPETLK
Experimental: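 Universal 'all 10-mer' protein binding microarrays (Agilent AMADID 015681) probed with GST-tagged S. cerevisiae TFs (full-length or DBD) made by in vitro transcription/translation (PURExpress), about 100-200 nM. Bound TF was detected with fluorescent anti-GST. Each ungapped 8-mer (which stands for itself and its reverse complement) is scored by the PBM enrichment score (E-score), a modified Wilcoxon-Mann-Whitney statistic from -0.5 to +0.5, computed with the Universal PBM Analysis Suite. Scale: above 0.35 generally sequence-specific binding.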

| Sequence | PBM E-score |
| --- | --- |
| ACCCTTAT | -0.0336 |
| AAAAATTC | 0.182 |
| GACAGACA | 0.414 |
| ACAAAAGA | 0.27 |
| GCATGTAC | 0.291 |
| CCATGTCG | 0.239 |
| AATGTGCG | -0.0792 |
| GGGTCCCA | -0.216 |
| GGCAGACA | 0.079 |
| TCTGTCCA | 0.363 |
| CCAGACAG | -0.094 |
| ACCCGTCC | -0.0862 |
| GTCCTAAC | 0.36 |
| ATGTGCTC | 0.0447 |
| ACTTGTGA | -0.103 |
| AGCTTAAT | -0.00074 |
| ACTCCCTG | -0.28 |
| CAACCATG | 0.0589 |
| CCAGCGCG | -0.158 |
| GATTGTCC | 0.458 |
| CAATTGTA | 0.184 |
| CCGAACAG | 0.0877 |

| Sequence | PBM E-score |
| --- | --- |
| GATGACAA | 0.336 |
| AAAGCGAT | 0.00359 |
| CTGATGTC | 0.282 |
| ACCGGACA | 0.306 |
| TAAAGTGA | 0.0769 |
| CAGAATAA | 0.0293 |
| AAACGTCC | 0.317 |
| GACATGCA | 0.276 |
| CGATAAAG | 0.119 |
| GTGCTGAA | -0.191 |
| ATGTCAGA | 0.265 |
| CTCTTAGC | -0.0929 |
| CAGGTAGA | -0.142 |
| ATACCATA | 0.0438 |
| CTCCTACA | -0.187 |
| ACATTTGG | 0.177 |
| GTCTGAAA | 0.241 |
| GTAAAGTA | 0.0255 |
| ATCTTGCG | -0.0566 |
| AAAACAAT | 0.127 |
| AGGTCTCG | -0.156 |
| ACAAGTCG | 0.0205 |

| Sequence | PBM E-score |
| --- | --- |
| CACGGCTG | -0.156 |
| CACACCCC | -0.293 |
| ACATGTAT | 0.312 |
| ACAAAATG | 0.312 |
| ATGTCTAA | 0.403 |
| AGTGTCAT | 0.112 |
| AGGGGACT | -0.151 |
| CAAAGACC | -0.0488 |
| CGGGACAA | 0.463 |
| TAGATTCA | -0.192 |
| AGAATGTC | 0.459 |
| AGAACTGA | 0.0524 |
| AAGGGACC | -0.0619 |
| AGGCGTAG | -0.189 |
| GGATGGAC | 0.178 |
| CACTTGTA | 0.157 |
| AGATGCGA | 0.0645 |
| GCGGGACA | 0.359 |
| AGCGGCAG | -0.149 |
| CTTGTGTC | 0.304 |
| GTCCTTAA | 0.433 |
| TATTGTCA | 0.282 |

| Sequence | PBM E-score |
| --- | --- |
| TTGTACAA | 0.337 |
| AATATGTA | 0.335 |
| ACTTTTGA | 0.208 |
| CAAGACAC | 0.183 |
| ATGTCCGC | 0.44 |
| AATACCCA | -0.0704 |
| ATACCCAA | 0.195 |
| CAAGACAA | 0.367 |
| CGTGCAGC | -0.0365 |
| ATGACAAA | 0.433 |
| CTGGCAGC | -0.271 |
| AAAGATAA | 0.14 |
| ATCTATCC | -0.0249 |
| AGATCTGC | 0.0313 |
| GAGGGTAA | -0.114 |
| CAAAATGG | 0.133 |
| GCCTTTCC | -0.0629 |
| GGGGCCAC | -0.325 |
| GAACCGCA | 0.0554 |
| GTTTAGCA | 0.0757 |
| TCCGGAAA | 0.248 |
| CAAATTAA | 0.0951 |
